HT1080-NT tox: qHTS for induction of synthetic lethality in tumor cells producing 2HG: qHTS for the HT-1080-NT fibrosarcoma cell line. HT-1080-NT fibrosarcoma viability, CellTiter-Glo ATP luminescence, 48 h. Potency, µM (titrated, usually from 46.1 µM), for the others: top-dose activity, negative = less viability, most hits filed as cytotoxic. 1.6% of 360,000 active. AID 686970, 2013;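 note: NT is the 2HG producing partner of a matched IDH1 knockdown line; 0% = DMSO-treated cells and -100% = media-only wells without cells; nearly all actives have a fitted effect of over 55% in size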
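Read-out is CellTiter-Glo luminescence after 10 minutes at room temperature, following 48 hours' compound treatment of HT-1080-NT cells (750 cells/well, RPMI, 5% FBS, 37 degrees C).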
HT1080 IDH1KD tx: qHTS for induction of synthetic lethality in tumor cells producing 2HG: qHTS for the HT-1080-IDH1KD cell line; HT-1080 IDH1 knockdown viability, ATP luminescence, 48 h; Potency, µM (doses to about 46.1 µM), without a hit: top-dose activity, negative = toxicity, hits mostly cytotoxic; 2% of 360,000 active;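 note: 0% = DMSO wells and -100% = cell-free medium wells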
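Luminescent ATP read-out (CellTiter-Glo, 10 min at room temperature) after 48 h compound exposure at 37 °C gave viability of IDH1-knockdown HT-1080 cells. Activity was normalised to DMSO and cell-free wells, then fitted as concentration-response curves.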
MCF10A rerep: A quantitative high throughput screen for small molecules that induce DNA re-replication in MCF 10a normal breast cells | AID 624296, 2012 | MCF 10A DNA re-replication, Hoechst nuclear intensity, 48 h | 2.9% of 350,000 active | Potency, µM (top dose mostly 46.1 µM), for the others: at the top dose activity, positive = re-replication, most hits filed as activators; note: % of control where 0% means no effect; nearly all actives have a fitted effect of over 50% in size
KB-3-1 cytotox: qHTS assay for MDR1-selective chemotherapeutics: Primary screen using the parental adenocarcinoma cell KB-3-1; KB-3-1 viability, CellTiter-Glo ATP luminescence, 72 h; Potency, µM (top dose mostly 46.1 µM), most hits filed as cytotoxic; 1.4% of 400,000 active; note: % is set by controls: 0 for no effect and ±100 for the full control effect; nearly all actives have a fitted effect of over 60% in size
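Screening of KB-3-1 cells (DMEM, 10% FBS, phenol-red free) ran from lowest to highest compound concentration; after 72 h at 37 °C viability was read luminescently and curves fitted.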
KB-V1 MDR tox: qHTS assay for MDR1-selective chemotherapeutics: Primary screen using the drug-selected MDR subline cells KB-V1; KB-V1 MDR cells viability, CellTiter-Glo, 72 h; Potency, µM (series often up to 46.1 µM), usual class: cytotoxic; 3.4% of 400,000 active; note: % is set by controls: 0 for no effect and ±100 for the full control effect; nearly all actives have a fitted effect of over 60% in size
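In this primary screen, KB-V1 cells overexpressing P-gp are incubated with library compounds (lowest to highest concentration) for 72 h at 37 degrees C before a luminescent ATP viability read.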
SW480 rerep: A quantitative high throughput screen for small molecules that induce DNA re-replication in SW480 colon adenocarcinoma cells; SW480 DNA re-replication, Hoechst DNA content imaging, 48 h; Potency, µM (doses to about 46.1 µM), for inactives: top-dose re-replication activation, most hits filed as activators; 1.8% of 340,000 active; AID 624297, 2012; note: % of control where 0% means no effect; nearly all actives have a fitted effect of over 55% in size
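Cells (250 per well) received 23 nL compound or DMSO by pin tool and were kept 48 hr at 37 C, 5% CO2. Nuclei were then stained with Hoechst for 40 min and scanned for DNA content.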
* = called active by the depositor; i = inactive; ? = inconclusive; · = no result given; [ ] = another dose, or the depositor's remark. An excerpt weighted towards active compounds, which were near 7.9% of everything screened. Calls come from the whole dose curve; as a rule, active = well fitted curve in the direction sought with a large enough effect; inconclusive = small, poorly fitted or top-dose-only effect, or another doubt; inactive = no such curve, though single readings can be large; an effect the other way counts as inactive or inconclusive. Potency is the fitted concentration of half-maximal effect.

SMILES | HT1080-NT tox | HT1080 IDH1KD tx | MCF10A rerep | KB-3-1 cytotox | KB-V1 MDR tox | SW480 rerep
Cc1ccc(-n2c(C)nc3c(cnn3-c3ccccc3Cl)c2=O)cc1C | 16.9% | -0.8% | 0.5% | ? | 20.6µM* | 2.6%
CCC(CC)C1C(C#N)=C(N)Oc2n[nH]c(-c3ccccc3)c21 (stereo not given) | ? | -20.0%[9.24 µM] | 4.5% | i | i | 10.7%
CC(C)C(=O)N1CCN(c2ccccc2NC(=O)COc2ccc(C3CCCCC3)cc2)CC1 | ? | ? | 18.4µM* | · | · | ?
COC(=O)c1cn(NC(=O)/C=C/c2cc(OC)ccc2OC)c(=O)c2ccccc12 | -4.8% | -6.6% | -30.8% | i | 8.2µM* | 3.3%
COCCCNC(=O)CCCn1c(=O)c2ccccc2n(CC(=O)Nc2ccc(C)cc2Cl)c1=O | · | · | · | i | i | ·
C=CCNC(=O)/C(C#N)=C\c1cc(Cl)c(O)c(OCC)c1 | -7.8% | 7.7% | -50.7% | i | i | ?
COc1cc(NS(=O)(=O)c2ccc(NC(=O)c3ccc(Cl)cc3Cl)cc2)nc(OC)n1 | · | · | · | i | i | ·
COc1cnc(-c2ccccn2)nc1Sc1cccc(Cl)c1 | ? | ? | 20.6µM* | i | ? | 11.6µM*
COc1cc(-c2nc3n(n2)C(c2ccc(F)cc2)C(C(N)=O)=C(C)N3)cc(OC)c1OC (stereo not given) | · | · | · | i | i | ·
C1=Cc2ccccc2/C1=C\c1cc[cH-]c1.[Fe+2].c1cc[cH-]c1 | · | · | · | i | ? | ·
CC1=C(C)/C(=N/OC(=O)c2cccc([N+](=O)[O-])c2)C=CC1=O | ? | 18.4µM* | 8.2µM* | i | i | 8.2µM*
Cc1ccc(NC(=O)CN(C)C(=O)c2cccc(S(=O)(=O)N3CCc4ccccc4C3)c2)cc1 | -1.0% | -6.6% | · | i | i | ·
OCc1ccccc1-c1cccc2nccn12 | 27.6% | 14.0% | · | i | i | ·
CCC(=O)N1CCN(c2ccc(Cl)cc2NC(=O)Cc2ccc(Cl)cc2)CC1 | -29.8% | ? | -9.0% | i | 3.66µM* | 8.8%
CCCCCc1cc(=O)oc2c(C(CCN3CCCCC3)c3ccc4c(c3)OCO4)c(OC)cc(OC)c12 (stereo not given) | ? | ? | 33.8% | i | i | ?
O=C(N/N=C/c1cc([N+](=O)[O-])ccc1O)c1cccc(NC(=O)c2cccc(Cl)c2)c1 | -0.6% | -13.3% | -13.9% | i | i | 2.31µM*
O=C(O)c1ccccc1Cc1ccc2c(c1)CCCC2 | 0.0% | 2.5% | 0.5% | i | i | -0.6%
Cc1cc2nnc(SCC(=O)NCc3ccco3)n2c2ccccc12 | ? | ? | ? | 5.8µM* | i | 18.4µM*
COc1ccc(C(CC(=O)Nc2ccc(F)c(Cl)c2)N2Cc3ccccc3C2=O)cc1OC (stereo not given) | · | · | · | i | 18.4µM* | ·
CC(C)N(C(=O)c1sc2cc([N+](=O)[O-])ccc2c1Cl)C(C)C | 1.6% | -1.6% | 1.2% | i | 20.6µM* | 0.9%
c1ccc(-c2ccc3c(c2)c2c4n3CCN=C4CCC2)cc1 | ? | ? | 8.2µM* | ? | 10.3µM* | ?
COc1ccc(-c2csc3ncnc(NCCN4CCOCC4)c23)cc1 | 23.1µM* | 20.6µM* | ? | ? | ? | ?
COc1ccc(C2NN=C(c3c[nH]c4ccccc34)C2O)cc1 (stereo not given) | -12.8% | -6.2% | 23.2% | i | i | ?
Cc1noc(/C=C/N(C)C)c1S(=O)(=O)N1CCCC(C(=O)Nc2ccccc2F)C1 (stereo not given) | -0.8% | -1.2% | 23.1µM* | i | i | ?
C=CCSc1n[nH]c(-c2ccc(OCCCC)cc2)n1 | -10.0% | -10.5% | 17.6% | i | i | -3.7%
SMILES | HT1080-NT tox | HT1080 IDH1KD tx | MCF10A rerep | KB-3-1 cytotox | KB-V1 MDR tox | SW480 rerep
O=c1c2cc(Br)ccc2[nH]c(=S)n1Cc1ccccn1 | 14.4% | 11.1% | -4.4% | i | 16.4µM* | -8.3%
O=C(c1ccc(F)cc1)N1CCN(S(=O)(=O)c2ccc3c(c2)OCCO3)CC1 | 1.3% | -3.9% | · | i | ? | ·
O=c1[nH]c(Sc2ccc([N+](=O)[O-])cc2[N+](=O)[O-])nc2ccccc12 | -14.5% | ? | 6.51µM* | i | ? | ?
C[C@@H]1CN([C@@H](C)CO)C(=O)CCCn2nncc2CO[C@H]1CN(C)C(=O)OCc1ccccc1 | 11.4% | 6.6% | · | i | ? | ·
Cc1ccccc1OCc1nc(-c2ccc(NC(=O)c3ccco3)cc2)no1 | -13.9% | -20.3% | ? | i | i | 0.1%
Cc1ccc(NC(=O)CN2C(=O)C(C)(C)c3ccccc32)cc1 | · | · | · | i | i | ·
O=C(Cn1c(=O)c2cc(Cl)ccc2n2nncc12)Nc1ccccc1 | · | · | · | i | i | ·
CCc1cccc(NC(=O)c2c(C)oc3ncnc(N4CCCCC4)c23)c1 | · | · | · | i | i | ·
COCCn1c(C)cc(O)c(C(c2ccccc2Cl)N2CCN(c3ccccc3)CC2)c1=O (stereo not given) | · | · | · | i | i | ·
CC(=O)N1CCCc2cc(S(=O)(=O)N(C)CC(=O)Nc3ccc(Cl)cc3C)ccc21 | · | · | · | ? | i | ·
O=C(c1ccc2c(c1)N(Cc1ccccc1)C(=O)CS2)N1CCOCC1 | 6.4% | -5.2% | 11.6% | i | 14.6µM* | -0.8%
CCCOc1ccccc1C1CC(=O)NC2=C1C(=O)CCC2 (stereo not given) | 11.6µM* | 8.2µM* | 10.3µM* | 4.61µM* | ? | 11.6µM*
CCOC(=O)/C(=C/c1ccc(OC(F)F)cc1)C1=Nn2c(nnc2-c2ccc(Cl)cc2)SC1 | 3.26µM* | 3.66µM* | 3.66µM* | ? | ? | 7.31µM*
O=C(COc1ccc(Cl)cc1Cl)NCc1ccncc1 | -4.6% | 6.3% | 0.0% | i | 18.4µM* | -9.7%
CCOc1ccc(-c2cc(C(=O)NCCc3ccc(OC)c(OC)c3)[nH]n2)cc1 | · | · | · | i | i | ·
CCCCCCCCCCCCCCCC[N+](C)(C)CC | 16.4µM* | 16.4µM* | ? | ? | i | ?
COc1ccccc1N(C)c1cc2c(c3c1ccn3C)C1CCC2O1 (stereo not given) | 23.1µM* | ? | · | ? | i | ·
CC(=O)Nc1ccc(-c2nnc(SCc3ccccc3)n2C)cc1 | · | · | · | ? | i | ·

Screening results (PubChem BioAssay)
